SMILES strings stand for the structures. Inconclusive results are not listed. The source made the active and inactive calls. Rule for the calls: active = hit-call score of the fitted dose curve at least 0.9, where 1 is the maximum; inconclusive = response in the unintended direction; inactive = score below 0.9.

Among the data in PubChem BioAssay AID2284324 (EPA ToxCast) are outcome values, retold here.

This experiment deals with Japanese medaka Glucocorticoid Receptor (GR), gene 101170451. As to the kind of experiment: ATG_jmGR_EcoTox2: Attagene TRANS-FACTORIAL EcoTox-2 HepG2 Assay for Japanese medaka Glucocorticoid Receptor (GR). The procedure: ATG_EcoTox2 is a cell-based, multiplexed assay created by modifying the existing Attagene TRANS-FACTORIAL system to include a panel of nuclear receptors from some or all the following species: human (Homo sapiens), african clawed frog (Xenopus laevis), rainbow trout (Oncorhynchus mykiss), japanese medaka (Oryzias latipes), and zebrafish (Danio rerio). The ECOTOX2-FACTORIAL format uses HepG2, a human liver cell line, with measurements taken at 24 hours after chemical dosing in a 24-well plate. ATG_jmGR_EcoTox2 is one of 29 assay components calculated in the ATG_EcoTox2 assay. It is designed to make measurements of mRNA induction, a form of inducible reporter, as detected with fluorescence intensity signals by Reverse transcription polymerase chain reaction (RT-PCR) and Capillary electrophoresis technology.The assay endpoint ATG_jmGR_EcoTox2 was analyzed in the positive analysis fitting direction relative to DMSO as the negative control and baseline of activity. Using a type of inducible reporter, measures of mRNA for gain-of-signal activity can be used to understand the reporter gene at the transcription factor-level as they relate to the gene for glucocorticoid receptor. Furthermore, this assay endpoint can be referred to as a primary readout, because this assay has produced multiple assay endpoints where this one serves a reporter gene function. […]

For `O=P(Oc1ccccc1)(Oc1ccccc1)Oc1ccccc1`, the call was inactive.
The same measure for `CCCCOCN(C(=O)CCl)c1c(CC)cccc1CC`: “inactive”.
